Rows were chosen to be rich in hits. Some 7.6% of all compounds tested hit in one or more screens of this group.
BRCA1 expr act: BRCA1 expression activation. 1.1% of 380,000 active. Potency, µM (doses to about 46.1 µM), for inactives: at the top dose activation, usual class: activators. MCF7-BRCA1-FFLuc reporter, luminescence, 48 h; response scale: scaled: vehicle 0%, 10 µM genistein 100%; further: potency means the concentration at half of the fitted maximal effect; nearly all actives have a fitted effect of over 80% in size
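MCF7-BRCA1-FFLuc, 2000 cells/well; 2 h attach, 37 °C/5% CO2; compound 48 h; luciferase substrate 15 min; luminescence end-point. Norm. to genistein 10 microM max activation and DMSO; concentration-response curves fitted.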
p53 reactivation: re-activators of mutant p53 | H1299 p53-A138V BP100-luciferase reporter, luminescence, 24 h | Potency, µM (doses to about 92.2 µM), for inactives: at the highest dose activity change, positive = activation, usual class: activators | 0.063% of 320,000 active; further: potency means the concentration at half of the fitted maximal effect; % of control where 0% means no effect; nearly all actives have a fitted effect of over 45% in size
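H1299 (p53-null), stable ts p53-A138V + BP100-Luc; 1000 cells/well, Opti-MEM/10% FBS; cpd 4 pt, 1:5; 24 h, 37 deg C, 5% CO2; detection reagent 10 min RT; luminescence.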
Giardia killer: kills Giardia lamblia. AID 540267. Giardia lamblia trophozoite viability. activity change, % at 7.66 µM, hits read low. 0.15% of 340,000 active; in the data active means activity change below about -80%; inconclusive means between about -30% and that limit;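 further: parasites exposed to compound for two days anaerobically before the ATP read; on the % scale 0 is the no-effect control and ±100 the full control effect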
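Trophozoites 100 cells/well + cpd; 48 hrs, 37 deg C, anaerobic. ATPLite 1-Step added, 15-30 min RT, luminescence read (ATP-based viability).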
Gal4-VP16 FLuc: inhibits Gal4-VP16 luciferase reporter, ROR gamma counter-screen | 3.5% of 310,000 active | Potency, µM (doses to about 53.6 µM), without a hit: at the top dose activity, negative = inhibition, usual class: inhibitors | AID 2546 | Drosophila S2 Gal4-VP16 UAS-luciferase, luminescence, 20 h;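 further: Gal4-VP16 expression switched on by copper sulfate through the metallothionein promoter; potency means the concentration at half of the fitted maximal effect; on the % scale 0 is the no-effect control and ±100 the full control effect; nearly all actives have a fitted effect of over 50% in size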
RORg inh: blocks mouse ROR gamma transcriptional activity | P51450 | Drosophila S2 Gal4-RORgamma UAS-luciferase reporter, 20 h | Potency, µM (titrated, usually from 53.6 µM), without a hit: top-dose activity change, negative = inhibition, usual class: inhibitors | 5.4% of 310,000 active | AID 2551; further: potency means the concentration at half of the fitted maximal effect; on the % scale 0 is the no-effect control and ±100 the full control effect; nearly all actives have a fitted effect of over 60% in size
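Stably transfected Drosophila Schneider cells are the test system, with ROR gamma fused to Gal4 and luciferase under UAS control; luminescence is read after 20 hr of 700 uM copper sulfate induction at ambient temperature.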
ELG1 DNA repair: ELG1-dependent DNA repair inhibition; HEK293T ELG1-luciferase reporter, luminescence, 16 h; DNA damage induced by 5-fluorouridine; Potency, µM (titrated, usually from 46.1 µM), for inactives: top-dose activity change, negative = inhibition, most hits filed as inhibitors; 2.3% of 330,000 active; further: potency means the concentration at half of the fitted maximal effect; on the % scale 0 is the no-effect control and ±100 the full control effect; nearly all actives have a fitted effect of over 55% in size
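Reporter activity after DNA damage by 5-fluorouridine is monitored. Compound-treated cells incubate 16 hr at 37 °C, then ONE-Glo is added for 30 min before luminescence reading.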
ELG1 FLuc counter: luciferase inhibition in cell-free luciferin readout for ELG1 hits | Potency, µM (series often up to 46.1 µM), for the others: at the top dose activity change, negative = inhibition, most hits filed as inhibitors | shares compounds with ELG1 DNA repair | 3% of 350 active | cell-free firefly luciferase luminescence counter-screen, ViewLux; further: potency means the concentration at half of the fitted maximal effect; on the % scale 0 is the no-effect control and ±100 the full control effect
ELG1 Luc conf: confirmation of human ELG1-dependent DNA repair inhibitors. Potency, µM (highest dose often 46.1 µM), for inactives: top-dose activity change, negative = inhibition, hits mostly inhibitors. HEK293T ELG1-luciferase levels, luminescence; cells co-treated with 5-fluorouridine. 68% of 670 active. AID 624248. shares compounds with ELG1 DNA repair; further: potency means the concentration at half of the fitted maximal effect; on the % scale 0 is the no-effect control and ±100 the full control effect; nearly all actives have a fitted effect of over 55% in size
ELG1 MMS Luc: MMS-stimulated human ELG1 repair inhibition, confirmed | 53% of 670 active | AID 624249 | HEK293T luciferase-tagged ELG1 level, MMS stimulated | Potency, µM (series often up to 46.1 µM), for the others: at the top dose activity change, negative = inhibition, actives largely listed as inhibitors | shares compounds with ELG1 DNA repair; further: potency means the concentration at half of the fitted maximal effect; on the % scale 0 is the no-effect control and ±100 the full control effect; nearly all actives have a fitted effect of over 60% in size
ELG1 5FU viab: confirmation of ELG1 repair inhibitors: viability with 5FU | shares compounds with ELG1 DNA repair | cell viability with 5-FU, ELG1-dependent repair | Potency, µM (series often up to 46.1 µM), without a hit: at the top dose activity change, negative = viability loss, actives largely listed as cytotoxic | 670 tested, under 10 active | AID 624250;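 further: ELG1-luc HEK293T cells cotreated with 5-fluorouridine at 10 µM final; potency means the concentration at half of the fitted maximal effect; viability measured 16 h after compound addition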
ELG1 MMS viab: confirmation of ELG1 repair inhibitors: viability with MMS | shares compounds with ELG1 DNA repair | Cell viability with MMS, ELG1-dependent DNA repair | Potency, µM (top dose mostly 46.1 µM), for the others: at the top dose activity change, negative = viability loss, actives largely listed as cytotoxic | 33% of 670 active | AID 624251;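 further: ELG1-luc HEK293T cells co-treated with 10 µM MMS; potency means the concentration at half of the fitted maximal effect; viability read 16 h after compound addition; on the % scale 0 is the no-effect control and ±100 the full control effect; nearly all actives have a fitted effect of over 60% in size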
ELG1 unstim viab: counter-screen for ELG1 repair inhibitors: unstimulated cell viability. 8% of 900 active. Potency, µM (doses to about 45.9 µM), for the others: at the top dose activity change, negative = loss of viability, actives largely listed as cytotoxic. cell viability counter-screen, unstimulated, luminescence. shares compounds with ELG1 DNA repair;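 further: potency means the concentration at half of the fitted maximal effect; compound exposure lasted 16 hours before reading; on the % scale 0 is the no-effect control and ±100 the full control effect; nearly all actives have a fitted effect of over 55% in size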
FLuc biochem: firefly luciferase inhibition counter-screen. shares compounds with ELG1 DNA repair. purified firefly luciferase, luminescence counter-screen. Potency, µM (highest dose often 57.5 µM), inactives show at the top dose activity, negative = inhibition, usual class: inhibitors. 10% of 350 active. AID 624253; further: potency means the concentration at half of the fitted maximal effect; on the % scale 0 is the no-effect control and ±100 the full control effect
* = called active by the depositor; ? = inconclusive; . = no result given; ! = not active in a repeat; [ ] = another dose, or the depositor's remark. Unless noted, the call rests on the fitted dose curve; in most records, active means well fitted curve in the direction sought with a large enough effect; inconclusive means small, poorly fitted or top-dose-only effect, or another doubt; inactive means no such curve, though single readings can be large; an effect the other way counts as inactive or inconclusive.

SMILES	BRCA1 expr act	p53 reactivation	Giardia killer	Gal4-VP16 FLuc	RORg inh	ELG1 DNA repair	ELG1 FLuc counter	ELG1 Luc conf	ELG1 MMS Luc	ELG1 5FU viab	ELG1 MMS viab	ELG1 unstim viab	FLuc biochem
CC[C@@H]1/C=C/C=C/C[C@H](C)[C@@H](O)[C@](C)(O)C(=O)[C@H](C)[C@@H](O)[C@H](C)C(=O)[C@H](C)[C@@H](O)[C@H](C)/C=C/C(=O)O[C@H]2[C@@H](C)[C@@H](CC1)O[C@@]1(CC[C@@H](C)[C@@H](C[C@H](C)O)O1)[C@@H]2C	.	.	.	.	.	.	?	7.1µM*	0.011µM*	?	0.011µM*	0.028µM*	-2%
CC(C)(C)OC(=O)NCc1ccc(CNC(=O)c2nc[nH]c2C(=O)NCc2ccc(CNC(=O)OC(C)(C)C)cc2)cc1	-61%	5%	-3	.	.	2.9µM*	.	5µM*	?	7%	9%	?	.
O=C(CCN1CCN(CCO)CC1)N1c2ccccc2Sc2ccc(C(F)(F)F)cc21	-19%	16%	23	-4%	43%	-1%	.	.	.	.	.	.	.
COc1ccc2c(c1)[nH]c1c(C)nccc12	-1%	-6%	1	?	8.9µM*!	2µM*	.	2.8µM*	11µM*	9%	?	-14%	.
O=C(Nc1ccccc1)Oc1ccccc1	4%	8%	14	14%	11%	21%	.	.	.	.	.	.	.
CC1Cc2c(cnc3c2CN(C)CC3)CO1 (stereo unspecified)	.	.	.	3%[10 µM]	-9%[10 µM]	.	.	.	.	.	.	.	.
CCC1OC2(C)C(O)C(/C=C/C=C/C=C/c3oc(=O)cc(OC)c3C)OC1(C)C2OC(C)=O (stereo unspecified)	.	.	.	.	0.04µM*	.	?	2.2µM*	0.2µM*	-1%	0.16µM*	?	-9%
CC(=O)OC[C@]12CCC(C)=C[C@H]1O[C@@H]1[C@H](O)[C@@H](OC(C)=O)[C@@]2(C)[C@]12CO2	?	?	?	0.0016µM*	0.032µM*	0.018µM*	?	0.028µM*	0.018µM*	0%	0.044µM*	?	-5%
CCCCCC1C(=O)O[C@H](C)[C@@H](NC(=O)c2cccc(NC=O)c2O)C(=O)OC(C)C1OC(=O)CC(C)C (stereo partly specified)	.	.	.	11µM*	0.005µM*	.	4%	35%	0.014µM*	-22%	0.014µM*	?	0%
CC(=O)c1c(C)n(C2CCCCC2)c2ccc(O)cc12	-1%	-5%	-6	-27%	?	?	.	1.3µM*	?	1%	9%	?	.
CC(=NCc1ccc2c(c1)OCO2)c1c(O)n(C)c(=O)n(C)c1=O	-44%	-12%	8	-3%	15%	?	.	.	.	.	.	.	.
COc1ccc(C(Nc2ccccc2)P(=O)(Oc2ccccc2)Oc2ccccc2)cc1 (stereo unspecified)	-20%	5%	5	?	30%	?	21%	7.1µM*	?	?	?	?	1%
C/C(=N\NC(=O)CN1CCCCC1)c1cccc([N+](=O)[O-])c1	?	.	2	.	.	.	.	.	.	.	.	.	.
C[C@@H]1O[C@@H](O[C@H]2C[C@@H](O)[C@]3(CO)[C@H]4[C@H](O)C[C@]5(C)[C@@H](C6COC(=O)C6)CC[C@]5(O)[C@@H]4CC[C@]3(O)C2)[C@H](O)[C@H](O)[C@H]1O (stereo partly specified)	-69%	4%	3	-4%	-7%	1.5µM*	?	2.5µM*	1.6µM*	?	3.2µM*	?	3%
CCOC(=O)c1cccc(NS(=O)(=O)c2ccc(NC(C)=O)cc2)c1	7%[1.84 µM]	-6%	-3	5µM*	?	4.6µM*	.	13µM*	10µM*	-9%	11µM*	?	.
Cc1cccc(CC(c2cccc(C)c2)N(C)C)c1 (stereo unspecified)	-2%	.	-3	.	.	.	.	.	.	.	.	.	.
CCOC(=O)c1c(C)[nH]c(C(=O)C(Cc2ccccc2)N(C)C)c1C (stereo unspecified)	17%	12%	-13	5%	42%	2%	.	.	.	.	.	.	.
CC(CCc1ccccc1)NCCC#N (stereo unspecified)	-8%	-3%	0	-8%	22%	?	.	.	.	.	.	.	.
CCN(CC)C(=O)c1ccc(NC(=O)c2cccc(S(=O)(=O)N3CCN(C)CC3)c2)cc1	-17%	10%	2	-2%	2%	0%	.	.	.	.	.	.	.
CC(C)C1CN1CC(O)Cn1ccnc1[N+](=O)[O-] (stereo unspecified)	18%	.	.	.	.	.	.	.	.	.	.	.	.
OC(Cn1c2ccccc2c2ccccc21)C[n+]1cccc2ccccc21 (stereo unspecified)	-13%	-6%	-11	-3%	23%	-2%	.	.	.	.	.	.	.
O=C(Nc1cc(C(F)(F)F)cc(C(F)(F)F)c1)c1cc(Cl)ccc1O	.	.	.	1µM*	0.89µM*	.	?	0.71µM*	0.35µM*	?	0.4µM*	?	-9%

Source: PubChem
